Among the data in PubChem BioAssay AID1619 (SRMLSC, 2009) are inhibition values, retold here.

Screen size: about 220,000 compounds; about 830 (0.38%) were called active.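 Rule for the calls: active = compound inhibiting the enzyme by more than half at any dose during confirmatory dose-response retesting; inconclusive = strong single-dose inhibitors picked by rank but not retested; inactive = the rest.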 These entries were drawn from the full list. Potency and affinity values are given separately.

The target of this assay is Leucine aminopeptidase (Plasmodium falciparum (isolate 3D7)) (UniProt Q8IL11). As to the kind of experiment: P. falciparum M17LAP inhibitors, primary screen, biochemical, fluorogenic H-Leu-NHMec substrate, 1536-well (AID 1619).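 Note: plate controls were full reaction with DMSO carrier for no effect and no enzyme background for full effect.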 Conditions: recombinant M17LAP, H-Leu-NHMec fluorogenic kinetic assay; at 30 µM; stronger effect = higher value.
Leucine aminopeptidase (Plasmodium falciparum (isolate 3D7)), sequence (Q8IL11 whole entry, looked up): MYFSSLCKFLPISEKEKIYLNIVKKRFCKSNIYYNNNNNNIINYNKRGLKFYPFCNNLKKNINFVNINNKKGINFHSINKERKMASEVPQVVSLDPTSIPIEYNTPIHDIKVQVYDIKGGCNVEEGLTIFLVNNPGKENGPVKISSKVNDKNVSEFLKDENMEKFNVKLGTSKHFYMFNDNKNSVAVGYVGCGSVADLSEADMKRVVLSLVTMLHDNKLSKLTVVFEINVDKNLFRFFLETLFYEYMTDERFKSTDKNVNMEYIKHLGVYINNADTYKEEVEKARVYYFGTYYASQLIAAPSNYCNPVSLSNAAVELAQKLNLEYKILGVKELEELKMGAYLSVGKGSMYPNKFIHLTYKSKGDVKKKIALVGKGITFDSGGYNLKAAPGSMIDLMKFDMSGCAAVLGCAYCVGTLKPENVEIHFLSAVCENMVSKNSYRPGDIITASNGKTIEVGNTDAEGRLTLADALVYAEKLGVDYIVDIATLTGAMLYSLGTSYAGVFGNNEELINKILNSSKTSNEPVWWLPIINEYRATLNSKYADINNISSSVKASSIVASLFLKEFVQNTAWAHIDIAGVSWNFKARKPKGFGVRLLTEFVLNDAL
For orientation: inhibition means the drop in the measured response relative to a control, in per cent. In the case of `CCOC(=O)NC(=O)C(=CNc1ccccc1OC)C(=O)NC(=O)OCC`, the inhibition is 22.1% (inactive).

As to `O=[N+]([O-])c1ccc([C@H](O)[C@H](CO)N=Cc2ccccc2O)cc1`, the inhibition was 3.71% (inactive).

For the compound `CCNC(=O)CC1C(=O)N(c2ccccc2)C(=O)N1Cc1ccc(OC)cc1` (centres undefined), the inhibition is -7.36% (inactive).

For `Cc1c(-c2nnc(-c3ccc(C(F)(F)F)cc3)o2)cnn1-c1ccccc1`, the inhibition is -4.2% (inactive).

On to `CC(/C=C1\SC(=S)N(CC(=O)O)C1=O)=C\c1ccccc1`, for which the inhibition was 19.7% (inactive).

Regarding `CC(=C\c1ccccc1)/C=C1/SC(=O)N(CCCC(=O)Nc2ccc(C(=O)O)cc2)C1=O`, the inhibition is 52.8% (inactive).

In the case of `CN1CCN(CC(=O)Nc2sc3c(c2C#N)CCC(C(C)(C)C)C3)CC1` (centres undefined), the inhibition is -2.54% (inactive).

On to `Cc1cc(C(=O)Nc2sc3c(c2C#N)CCC(C(C)(C)C)C3)no1` (centres undefined), for which the inhibition is -3.46% (inactive).

With `CCCC1CCc2c(sc(NC(=O)OCC)c2C#N)C1` (centres undefined), the inhibition is -10% (inactive).

On to `CC(=O)Nc1sc2c(c1C#N)CCC(C)C2` (centres undefined), for which the inhibition was -3.55% (inactive).

`CCCn1ncc(CN2CCN(Cc3ccsc3)C(CCO)C2)c1C` (centres undefined): the inhibition was -4.96% (inactive).

For the compound `Cc1ccc(Nc2ccc(-n3ccnc3)nn2)cc1C`, the inhibition is 1.15% (inactive).

With `CCCCNC(=O)N1CCN(C(=O)C2CCCO2)CC1` (centres undefined), the inhibition is -0.24% (inactive).

Consider `C=C(C)COc1ccc2oc(C)c(C(=O)OCCOC)c2c1`, for which the inhibition was -2.33% (inactive).

As to `CCCCOc1ccc(N(CC(=O)NCC2CCCO2)C(=O)CCC(=O)Nc2nccs2)cc1` (centres undefined), the inhibition is -11.6% (inactive).

Consider `CCOc1ccc(NC(=O)C2CC(=O)NC(N3CCc4ccccc43)=N2)cc1` (centres undefined), for which the inhibition was 13.4% (inactive).

In the case of `O=C(CSc1nccc(-c2cccs2)n1)Nc1ccc(F)c(Cl)c1`, the inhibition was 8.92% (inactive).

As for `CCn1c2ccccc2c2cc(NC(=O)CC(C)=O)ccc21`, the inhibition is -12.3% (inactive).

As to `Nc1cc(=O)[nH]c(SCC(=O)Nc2ccc(F)c(Cl)c2)n1`, the inhibition is 45.2% (inactive).

With `CCC(=O)Nc1ccc(Br)c(Cl)c1`, the inhibition is -2.61% (inactive).

Turning to `CCCC(=O)Nc1ccc2c(c1)c1ccccc1n2CC`, the inhibition is -0.99% (inactive).

`O=C(CSc1nccc(=O)[nH]1)Nc1ccc(F)c([N+](=O)[O-])c1`: the inhibition was 31.4% (inactive).

Consider `CN(C)S(=O)(=O)c1cccc(NC(=S)NCCCn2ccnc2)c1`, for which the inhibition was 2.61% (inactive).

With `Cn1nnc2cc(C(=O)N3CCC(c4ccccc4)C3)ccc21` (centres undefined), the inhibition is 9.75% (inactive).

As to `O=C(COc1ccc(/C=N/NC(=O)c2ccc(O)cc2)cc1)Nc1cccc([N+](=O)[O-])c1`, the inhibition was -2.3% (inactive).

As to `CNC(=S)Nc1cccc(Cl)c1C`, the inhibition was 0.94% (inactive).

As to `CCn1c(Cc2ccccc2)nnc1SCc1ccc([N+](=O)[O-])cc1`, the inhibition is -12% (inactive).

Consider `Oc1[nH]c2ccccc2c1N=Nc1ccccc1`, for which the inhibition is 7.84% (inactive).

Take `Oc1[nH]c2ccccc2c1N=Nc1ccc(F)cc1`: the inhibition is 26.1% (inactive).

For `Cc1[nH]c2ccccc2c1N=Nc1cc(C(=O)O)cc(C(=O)O)c1`, the inhibition is 21.5% (inactive).

For `CC(=O)c1cccc(N=Nc2c(C)[nH]c3ccccc23)c1`, the inhibition is -8.29% (inactive).

On to `COc1cccc(CNC(=O)CCC2CCCN(Cc3cc4ccccc4o3)C2)c1` (centres undefined), for which the inhibition is -1.88% (inactive).

Regarding `O=c1cc(Cc2ccccc2)[nH]c(=S)[nH]1`, the inhibition is 0.4% (inactive).

Regarding `Cc1nnc(SCc2cc(=O)[nH]c(=S)[nH]2)s1`, the inhibition was 27.4% (inactive).

Regarding `O=C(NC1CCS(=O)(=O)C1)c1cn(-c2ccccc2)nc1-c1ccccc1` (centres undefined), the inhibition is -4.23% (inactive).

As for `Cc1cc(C)nc(N2CCCC(C(=O)NC(C)CCc3ccco3)C2)n1` (centres undefined), the inhibition is 2.6% (inactive).

Turning to `CC(OC(=O)CCCc1nc2ccccc2s1)C(=O)NC(N)=O` (centres undefined), the inhibition was -1.53% (inactive).

Turning to `Cc1ccccc1S(=O)(=O)c1cc(C#N)c(=O)[nH]c1N`, the inhibition is -8.15% (inactive).

For the compound `COc1ccc(N(CC(=O)NCc2ccccc2)S(=O)(=O)c2c(C)noc2C)cc1`, the inhibition was -3.73% (inactive).

As for `CCOc1ccc(NC(=S)NCc2nc3ccccc3[nH]2)cc1`, the inhibition is -5.56% (inactive).

In the case of `Cc1ccc(-c2ccc(/C=N/N3C(=O)C4C5C=CC(CC5)C4C3=O)o2)c([N+](=O)[O-])c1` (centres undefined), the inhibition was 5.1% (inactive).

With `O=C(O)CC1S/C(=N/N=C/c2ccc(-c3ccc(Cl)cc3[N+](=O)[O-])o2)NC1=O` (centres undefined), the inhibition is 31.2% (inactive).

On to `COc1cc(-c2cc(C(=O)Nc3nc4ccccc4s3)c3ccccc3n2)cc(OC)c1OC`, for which the inhibition was 4.34% (inactive).

As for `c1ccc(CN2c3ccccc3-c3nc4ccccc4n3C2c2ccccn2)cc1` (centres undefined), the inhibition was 1.51% (inactive).

With `COCCOC(=O)C1=C(C)NC(=O)NC1/C=C/c1ccccc1` (centres undefined), the inhibition was 0.26% (inactive).

As to `N#C/C(=C/c1ccc(F)cc1)S(=O)(=O)c1ccccc1`, the inhibition was -4.38% (inactive).

For `Cc1cc(C)c(/C=C(\C#N)S(=O)(=O)c2ccccc2)[nH]1`, the inhibition was -7.74% (inactive).

As to `CC1=CC2=NC(=O)/C(=C\c3cccn3CCOc3ccccc3)C(=N)N2O1`, the inhibition is 8.69% (inactive).

Regarding `COc1cccc(OCCn2cccc2/C=C2/C(=N)N3OC(C)=CC3=NC2=O)c1`, the inhibition is 0.81% (inactive).

`Cc1nn(-c2ccccc2)c(C)c1C(=O)NCc1ccc(F)cc1`: the inhibition is -15.7% (inactive).

`FC(F)(F)c1cnc(-c2cnc(-c3cccnc3)nc2)c(Cl)c1`: the inhibition is 1.19% (inactive).

In the case of `c1coc(-c2ncc[nH]2)c1`, the inhibition is -2.51% (inactive).

On to `c1coc(-c2nc(-c3ccco3)c(-c3ccco3)nc2-c2ccco2)c1`, for which the inhibition was 48.1% (inactive).

As to `COc1ccc(/C=N/N2CCN(c3ccncc3S(=O)(=O)N3CCCCC3)CC2)cc1`, the inhibition was 0% (inactive).

Take `CCOc1ncccc1C(=O)OCC(=O)c1cc(C)n(Cc2ccco2)c1C`: the inhibition is 6.52% (inactive).

For the compound `Cc1cc(C(=O)OCC(N)=O)c(C)n1-c1ccccc1`, the inhibition was 3.65% (inactive).

On to `Cc1cc(C(=O)COC(=O)c2cccnc2Cl)c(C)n1-c1c(C)n(C)n(-c2ccccc2)c1=O`, for which the inhibition was 10.5% (inactive).

Turning to `CCCn1c(C)cc(C(=O)COC(=O)c2nccnc2N)c1C`, the inhibition was 6.47% (inactive).

Take `COc1ccc(Nc2nc(N)nc(CN3CCC(Cc4ccccc4)CC3)n2)cc1`: the inhibition was -2.44% (inactive).

In the case of `CCOC(=O)CC(=O)CSc1n[nH]c(=O)[nH]c1=O`, the inhibition was -5.31% (inactive).

Turning to `C=CCn1c(SCC(=O)c2ccc(OC)cc2)nnc1-c1cc2cccc(OC)c2o1`, the inhibition is 3.95% (inactive).

Take `C=CCn1c(SCC(=O)c2ccc(O)c(O)c2)nnc1-c1cccnc1`: the inhibition is 22.5% (inactive).

Regarding `CCn1c(SCC(=O)C(C)(C)C)nnc1-c1ccccc1OC`, the inhibition is 6.79% (inactive).

Take `CCn1c(SCC(=O)O)nnc1-c1ccccc1OC`: the inhibition is -7.5% (inactive).
